Source: PubChem BioAssay (NCI)
The panel holds about 83,000 compounds, 20% with a hit somewhere; the sample as a whole holds those more often.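 Note: values are percent growth. 100 is the growth of untreated cells, values between 100 and 0 indicate rising inhibition; between -100 and 0 indicates cell death.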 Activity calls are given as the source filed them. Rule for the calls: active = growth percent below 10; inactive = the rest.

Columns and labels:
Test in all cases: NCI-60 one-dose screen, 48 h (100 = growth as untreated, 0 = no growth, -100 = all killed)
Details in all cases: 10 µM unless noted
DU-145 prostate = test system: DU-145 prostate
K-562 leukemia = test system: K-562 leukemia
MALME-3M melanoma = test system: MALME-3M melanoma
MDA-MB-231 breast = test system: MDA-MB-231 breast
RXF 393 renal = test system: RXF 393 renal
SF-268 CNS = test system: SF-268 CNS
SF-295 CNS = test system: SF-295 CNS
SF-539 CNS = test system: SF-539 CNS
UACC-257 melanoma = test system: UACC-257 melanoma
M14 melanoma = test system: M14 melanoma
HCT-15 colon = test system: HCT-15 colon
HT29 colon = test system: HT29 colon
SNB-75 CNS = test system: SNB-75 CNS
SNB-19 CNS = test system: SNB-19 CNS
U251 CNS = test system: U251 CNS
PC-3 prostate = test system: PC-3 prostate
SK-MEL-5 melanoma = test system: SK-MEL-5 melanoma
UACC-62 melanoma = test system: UACC-62 melanoma
LOX IMVI melanoma = test system: LOX IMVI melanoma
SK-MEL-28 melanoma = test system: SK-MEL-28 melanoma

Measured: growth

Oc1c(Cl)cc(Oc2cc(Cl)c(O)c(CN3CCOCC3)c2)cc1CN1CCOCC1
inactive: DU-145 prostate 101% | K-562 leukemia 81.4% | MALME-3M melanoma 105% | MDA-MB-231 breast 96.6% | RXF 393 renal 104% | SF-268 CNS 87.9% | SF-295 CNS 99.4% | SF-539 CNS 98.2% | UACC-257 melanoma 86.4% | M14 melanoma 105% | HCT-15 colon 82.1% | HT29 colon 105% | SNB-75 CNS 88.1% | SNB-19 CNS 86.2% | U251 CNS 96.9% | PC-3 prostate 81% | SK-MEL-5 melanoma 87.5% | UACC-62 melanoma 66.8% | LOX IMVI melanoma 83.3% | SK-MEL-28 melanoma 126%

N#CC(C#N)C(C#N)C#N
inactive: DU-145 prostate 112% | K-562 leukemia 105% | MALME-3M melanoma 114% | MDA-MB-231 breast 108% | RXF 393 renal 110% | SF-268 CNS 104% | SF-295 CNS 102% | SF-539 CNS 105% | UACC-257 melanoma 85.7% | M14 melanoma 99.7% | HCT-15 colon 103% | HT29 colon 97% | SNB-75 CNS 82% | SNB-19 CNS 114% | U251 CNS 93.6% | PC-3 prostate 90.4% | SK-MEL-5 melanoma 103% | UACC-62 melanoma 98.6% | LOX IMVI melanoma 104% | SK-MEL-28 melanoma 110%

C[C@H]1c2cccc(O)c2C(O)=C2C(=O)[C@]3(O)C(O)=C(C(N)=O)C(=O)[C@@H](N(C)C)[C@@H]3[C@@H](O)[C@@H]21
active: SK-MEL-5 melanoma 9.29%
inactive: DU-145 prostate 47.7% | K-562 leukemia 37.9% | MALME-3M melanoma 27.8% | MDA-MB-231 breast 74.6% | RXF 393 renal 58.3% | SF-268 CNS 28.2% | SF-295 CNS 19.2% | SF-539 CNS 25.6% | UACC-257 melanoma 57.7% | M14 melanoma 32.1% | HCT-15 colon 31.2% | HT29 colon 39.6% | SNB-75 CNS 47.3% | SNB-19 CNS 69.9% | U251 CNS 33.1% | PC-3 prostate 42.3% | UACC-62 melanoma 34.1% | LOX IMVI melanoma 31.5% | SK-MEL-28 melanoma 65.4%

CC(=O)N1N=C(c2ccc(Nc3nc(NCCO)nc(NCCO)n3)cc2)CC1c1ccc(Cl)cc1 (stereo not given)
inactive: DU-145 prostate 98.6% | K-562 leukemia 119% | MALME-3M melanoma 91% | MDA-MB-231 breast 92.5% | RXF 393 renal 108% | SF-268 CNS 100% | SF-295 CNS 96.6% | SF-539 CNS 90.2% | UACC-257 melanoma 91.8% | M14 melanoma 98.9% | HCT-15 colon 94.5% | HT29 colon 86.8% | SNB-75 CNS 84.7% | SNB-19 CNS 86.3% | U251 CNS 94.3% | PC-3 prostate 81.4% | SK-MEL-5 melanoma 98.3% | UACC-62 melanoma 107% | LOX IMVI melanoma 93.6% | SK-MEL-28 melanoma 104%

COc1cc(/C=N/OC(=O)Nc2ccccc2)cc(OC)c1OC
inactive: DU-145 prostate 115% | K-562 leukemia 107% | MALME-3M melanoma 97.9% | MDA-MB-231 breast 92.6% | RXF 393 renal 121% | SF-268 CNS 107% | SF-295 CNS 129% | SF-539 CNS 100% | UACC-257 melanoma 105% | M14 melanoma 107% | HCT-15 colon 112% | HT29 colon 104% | SNB-75 CNS 85.2% | SNB-19 CNS 105% | U251 CNS 107% | PC-3 prostate 91.1% | SK-MEL-5 melanoma 102% | UACC-62 melanoma 90.5% | LOX IMVI melanoma 90.6% | SK-MEL-28 melanoma 104%

COc1cnc2c(c1)C(=O)c1c-2n(CCCNC2=NCCS2)c(=O)c2cc(F)ccc12
active: K-562 leukemia -34.4% | SF-295 CNS -5.74% | SF-539 CNS -13.2% | M14 melanoma 5.96% | SK-MEL-5 melanoma 0.102% | LOX IMVI melanoma -73.8%
inactive: DU-145 prostate 14.9% | MALME-3M melanoma 27.8% | MDA-MB-231 breast 51% | RXF 393 renal 35.1% | SF-268 CNS 23.2% | UACC-257 melanoma 21.8% | HCT-15 colon 43.3% | HT29 colon 22.2% | SNB-75 CNS 33.1% | SNB-19 CNS 54.6% | U251 CNS 12.1% | PC-3 prostate 36.9% | UACC-62 melanoma 17.4% | SK-MEL-28 melanoma 79.2%

C=C1CCC2C(C)(COC(=O)CC)C(OC(=O)CC)CCC2(C)C1C/C=C1/C(=O)OCC1OC(=O)CC (stereo not given)
inactive: DU-145 prostate 28.9% | SF-268 CNS 39.4% | SF-295 CNS 56.7% | SNB-19 CNS 62% | PC-3 prostate 27.7% | SK-MEL-5 melanoma 16.8%
active: K-562 leukemia 2.81% | MALME-3M melanoma 2.98% | MDA-MB-231 breast -29.6% | RXF 393 renal -97.5% | SF-539 CNS -64.3% | UACC-257 melanoma 0.936% | M14 melanoma -76.8% | HCT-15 colon 0.0652% | HT29 colon -73.2% | SNB-75 CNS -3.12% | U251 CNS -72.3% | UACC-62 melanoma 0.659% | LOX IMVI melanoma -99.1% | SK-MEL-28 melanoma -36.1%

COc1cc(NC(=O)NCc2ccco2)ccc1-c1ccc(NC(=O)NCc2ccco2)cc1OC
inactive: DU-145 prostate 56.6% | K-562 leukemia 36% | MALME-3M melanoma 78% | MDA-MB-231 breast 43.2% | SF-268 CNS 56.8% | SF-295 CNS 46.3% | UACC-257 melanoma 51% | M14 melanoma 64.3% | HCT-15 colon 48.7% | HT29 colon 33.7% | SNB-75 CNS 65.3% | SNB-19 CNS 72.9% | U251 CNS 12.4% | PC-3 prostate 33.6% | SK-MEL-5 melanoma 30.6% | UACC-62 melanoma 45.3% | LOX IMVI melanoma 45.4% | SK-MEL-28 melanoma 79.8%
active: RXF 393 renal -10.7% | SF-539 CNS -1.88%

CCCCCCCCCCCCCCCCNC(=O)Nc1ccc2ccccc2c1
inactive: DU-145 prostate 126% | K-562 leukemia 111% | MALME-3M melanoma 95.4% | MDA-MB-231 breast 98.1% | RXF 393 renal 104% | SF-268 CNS 126% | SF-295 CNS 106% | SF-539 CNS 106% | UACC-257 melanoma 95.5% | M14 melanoma 94.9% | HCT-15 colon 103% | HT29 colon 107% | SNB-75 CNS 98.1% | SNB-19 CNS 96.9% | U251 CNS 105% | PC-3 prostate 91.5% | SK-MEL-5 melanoma 99.4% | UACC-62 melanoma 92.7% | LOX IMVI melanoma 101% | SK-MEL-28 melanoma 108%

COc1cc(/C=C/C(=O)c2c(C)n([O-])c3ccc(Cl)cc3[n+]2=O)cc(OC)c1OC
inactive: DU-145 prostate 66.8% | K-562 leukemia 45.8% | MALME-3M melanoma 78.7% | MDA-MB-231 breast 78.5% | RXF 393 renal 42.6% | SF-268 CNS 74% | SF-295 CNS 114% | SF-539 CNS 96.9% | UACC-257 melanoma 81.3% | M14 melanoma 78.4% | HCT-15 colon 59% | HT29 colon 102% | SNB-75 CNS 75.8% | SNB-19 CNS 83.1% | U251 CNS 80.1% | PC-3 prostate 89.5% | SK-MEL-5 melanoma 47% | UACC-62 melanoma 82.9% | LOX IMVI melanoma 68.9% | SK-MEL-28 melanoma 84%

NC(=NCCCCCCN=C(N)/N=C(\N)Nc1ccc(Cl)cc1)/N=C(\N)Nc1ccc(Cl)cc1
inactive: DU-145 prostate 33.2% | MALME-3M melanoma 26.7% | SF-268 CNS 20.8% | UACC-257 melanoma 33.7% | M14 melanoma 22.6% | HCT-15 colon 17.2% | SNB-19 CNS 13.7% | PC-3 prostate 20.7% | LOX IMVI melanoma 23.4% | SK-MEL-28 melanoma 32.8%
active: K-562 leukemia 8.11% | MDA-MB-231 breast 0.0954% | RXF 393 renal 1.06% | SF-295 CNS -9.13% | SF-539 CNS 0.167% | HT29 colon 7.91% | SNB-75 CNS -7.16% | U251 CNS -5.76% | SK-MEL-5 melanoma -95.7% | UACC-62 melanoma 8.7%

COc1ccc2c3c(ccc2c1)C(=O)/C(=C\O)CC3
inactive: DU-145 prostate 111% | K-562 leukemia 82.7% | MALME-3M melanoma 135% | MDA-MB-231 breast 102% | RXF 393 renal 119% | SF-268 CNS 93.6% | SF-295 CNS 107% | SF-539 CNS 96.4% | UACC-257 melanoma 101% | M14 melanoma 122% | HCT-15 colon 87.3% | HT29 colon 103% | SNB-75 CNS 91.9% | SNB-19 CNS 103% | U251 CNS 82.6% | PC-3 prostate 88.2% | SK-MEL-5 melanoma 103% | UACC-62 melanoma 107% | LOX IMVI melanoma 87.1% | SK-MEL-28 melanoma 128%

COc1cnc2c(c1)C(=O)c1c-2n(CCCN2CCNCC2)c(=O)c2cc(F)ccc12
inactive: UACC-257 melanoma 10.8% | SNB-19 CNS 18.3% | PC-3 prostate 22.8%
active: DU-145 prostate -0.602% | K-562 leukemia -65.9% | MALME-3M melanoma -60.7% | MDA-MB-231 breast 9.36% | RXF 393 renal -36% | SF-268 CNS 6.43% | SF-295 CNS 0.838% | SF-539 CNS -64.2% | M14 melanoma -56.7% | HCT-15 colon 2.48% | HT29 colon -42.1% | SNB-75 CNS -7.98% | U251 CNS 2.03% | SK-MEL-5 melanoma -88.5% | UACC-62 melanoma -0.448% | LOX IMVI melanoma -86.8% | SK-MEL-28 melanoma -60.5%

CC(=O)[C@H]1CC[C@H]2[C@@H]3C[C@H](C)C4=CC(=O)CC[C@]4(C)[C@H]3C(=O)C[C@]12C
inactive: DU-145 prostate 112% | K-562 leukemia 106% | MALME-3M melanoma 109% | MDA-MB-231 breast 108% | RXF 393 renal 103% | SF-268 CNS 96.6% | SF-295 CNS 120% | SF-539 CNS 98.5% | UACC-257 melanoma 102% | M14 melanoma 101% | HCT-15 colon 97.3% | HT29 colon 101% | SNB-75 CNS 89.6% | SNB-19 CNS 100% | U251 CNS 98.2% | PC-3 prostate 91.2% | SK-MEL-5 melanoma 100% | UACC-62 melanoma 97.1% | LOX IMVI melanoma 92.2% | SK-MEL-28 melanoma 115%
